D2 PAM-1 = human D2 receptor positive allosteric modulation; potentiation, % (no concentration beside the values); 360,000 compounds, 0.23% hits; AID 624464; P14416; DiscoveRx D2 beta-arrestin cells, luminescence, 90 min; 100% = 57 uM dopamine signal; in the data active means potentiation above about 50%; inconclusive means mostly about 30% to 49%
Target sequence (P14416 whole entry, looked up): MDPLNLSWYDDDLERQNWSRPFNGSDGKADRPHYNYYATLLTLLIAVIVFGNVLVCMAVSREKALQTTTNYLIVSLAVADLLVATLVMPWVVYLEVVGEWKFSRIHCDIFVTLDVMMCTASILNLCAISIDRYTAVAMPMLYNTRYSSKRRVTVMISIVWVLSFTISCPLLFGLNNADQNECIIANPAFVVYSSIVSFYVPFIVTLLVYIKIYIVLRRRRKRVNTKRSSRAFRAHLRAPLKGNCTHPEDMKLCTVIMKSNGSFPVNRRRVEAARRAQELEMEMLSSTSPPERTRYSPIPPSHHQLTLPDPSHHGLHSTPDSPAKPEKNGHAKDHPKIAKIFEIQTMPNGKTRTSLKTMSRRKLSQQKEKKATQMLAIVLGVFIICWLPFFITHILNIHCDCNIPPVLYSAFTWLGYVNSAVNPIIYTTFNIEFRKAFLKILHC
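PathHunter D2 cells, attached overnight at 37 deg C, received compound in DMSO plus dopamine at EC20 (50 nM final) for 90 min at 37 deg C. Beta-arrestin recruitment was read as luminescence after 1 h with detection reagent at ambient temperature.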
D2 ag-1 = agonists of human D2 dopamine receptor. 340,000 compounds, 0.53% hits. activation, % at 2 µM. HEK293 T-REx D2 cells, calcium flux agonist mode. P14416;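 active means activation over 3 SD above normal in the single-dose calcium agonist read, cut at about 30% in these data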
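Agonism is scored from calcium flux in a force-coupled, inducible HEK293 cell line expressing D2, read kinetically for 180 s after compound addition against dopamine controls.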
D2 PAM-2 = D2 dopamine receptor (human) potentiation | 340,000 compounds, 0.34% hits | HEK293 T-REx D2, calcium flux, EC20 dopamine potentiation | AID 485347 | potentiation, % at 10 µM;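 active means potentiation over 3 SD above the plate norm, cut at about 30% in these data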
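Tetracycline-induced HEK293 T-REx cells force-coupled to calcium signalling expressed D2; compounds were pin-added after a 10 s baseline, read kinetically 180 s, then an EC20 dopamine challenge followed with a further 180 s calcium read.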
D2 antagonist = antagonizes the human D2 dopamine receptor. inhibition, % at 10 µM. P14416. 340,000 compounds, 2% hits. HEK293 TREx D2 cells, calcium flux, dopamine EC80; in the data active means inhibition above about 30%; inactive means below that, where a call was filed
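Tetracycline-induced HEK293 T-REx cells expressing D2 force-coupled to calcium signalling were dye-loaded, exposed to compound for 180 s, then challenged with an EC80 of dopamine; calcium flux was followed kinetically for a further 180 s.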
D2 ag-2 = activates the human D2 dopamine receptor. activation, % (no concentration beside the values). DiscoveRx PathHunter D2 beta-arrestin, luminescence, 90 min; 100% = 57 uM dopamine signal. 360,000 compounds, 0.084% hits; in the data active means activation above about 40%; inconclusive means between about 15% and that limit
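DiscoveRx PathHunter D2 beta-arrestin cells (2,100/well) attached overnight, then compound-stimulated 90 min at 37 C in HBSS/10 mM HEPES/0.1% Tween-20 buffer; beta-galactosidase complementation read by luminescence after 1 h at ambient temperature. Dopamine 57 uM final (EC100) as control.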
Numbers stand for hits; - = inactive; ? = inconclusive; . = no result shown. Hits are enriched below; roughly 2.4% of the tested compounds scored in any of these assays.

SMILES | D2 PAM-1 | D2 ag-1 | D2 PAM-2 | D2 antagonist | D2 ag-2
COc1ccc(S(=O)(=O)NCCc2csc3nc(-c4ccc(Cl)cc4)nn23)cc1C | . | - | - | . | .
Cc1ccc(N2CCN(c3ncnc4onc(-c5ccc(F)cc5)c34)CC2)c(C)c1 | . | - | - | . | .
Cc1c(NC(=O)c2cccc(NC(=O)Cc3ccc(Cl)cc3)c2)c(=O)n(-c2ccccc2)n1C | - | - | - | 32.7 | -
CCOc1ccc(C(C)=O)cc1CN1C(=O)c2ccccc2S1(=O)=O | - | - | - | 34 | -
O=[N+]([O-])c1ccc(N2CCN(Cc3cccc([N+](=O)[O-])c3)CC2)cc1 | - | - | - | - | -
CSc1cccc(NC(=O)C2CCN(S(=O)(=O)c3ccc4c(c3)CCCN4C(=O)C3CCC3)CC2)c1 | . | - | - | . | .
CNc1nc(C)nc(N/N=C/c2ccccc2)n1 | - | - | - | 42 | -
O=C(Cn1cnc2c(nnn2Cc2ccc(F)cc2)c1=O)Nc1cccc(F)c1 | - | - | - | 37 | -
C/C(=N\NC(=S)Nc1cc(S(=O)(=O)N2CCOCC2)ccc1Cl)c1ccc(N2CCOCC2)cc1 | - | - | - | 34.7 | -
CCC1CCCCN1C(=O)CSc1nc(-c2ccc(OC)cc2)cc(C(F)(F)F)n1 (configuration not stated) | . | - | - | . | .
CCCCOc1cccc(C2c3c(-c4cc(C)ccc4O)n[nH]c3C(=O)N2CCOC)c1 (configuration not stated) | . | . | - | . | .
Nn1c(SCCOc2ccccc2)nnc1-c1cccnc1 | - | - | - | 33 | -
O=C(O)c1nn(CCOc2ccccc2F)c(=O)c2ccccc12 | - | - | 33 | - | -
CCN1c2cc(C)ccc2-n2cccc2C12CCN(C(=O)Nc1cc(OC)c(OC)c(OC)c1)CC2 | . | . | - | . | .
CCC(C)N1C(=O)/C(=C/c2c(NCCCOC(C)C)nc3c(C)cccn3c2=O)SC1=S (configuration not stated) | - | 33.7 | - | - | -
COc1cc(S(=O)(=O)NC2CCSc3ccccc32)ccc1NC(C)=O (configuration not stated) | - | - | 33 | - | -
CCN1CCN(c2nc(Nc3ccc(C)c(C)c3)nc(N)c2[N+](=O)[O-])CC1 | - | - | - | 51.5 | -
O=C1CCCc2cc(S(=O)(=O)NCC3CCC(C(=O)Nc4ccccc4F)CC3)ccc2N1 (configuration not stated) | . | - | - | . | .
O=C(NCC1CCCO1)c1cccc(S(=O)(=O)N2CCCCC2)c1 (configuration not stated) | - | - | - | 30.9 | -
CC1=C(C#N)C2(O)C(=O)c3ccccc3C2(O)N1 (configuration not stated) | - | - | - | - | -
Cc1cccc(N(C)c2nc3ccc(C)cc3n3cnnc23)c1 | . | - | - | . | .
CC1=C(C(=O)Nc2ccc(C)cc2C)C(C(C)C)n2nc(SCc3ccccc3Cl)nc2N1 (configuration not stated) | . | - | - | . | .
CCOC(=O)c1c(C)[nH]c(C)c1C(=O)COC(=O)c1ccc(O)cc1 | - | - | - | - | -
CCOC(=O)Cc1csc(NC(=O)c2cccc(OC)c2)n1 | - | - | - | - | -
N/C(=N\OC(=O)c1ccccc1Br)c1cccc([N+](=O)[O-])c1 | ? | - | - | - | ?
SMILES | D2 PAM-1 | D2 ag-1 | D2 PAM-2 | D2 antagonist | D2 ag-2
COc1ccc(C2=C(C(C)=O)Sc3nnc(-c4ccc(Cl)cc4)n3N2C(C)=O)cc1OC | . | - | - | . | .
O=C(NNC(=O)c1cccs1)c1ccc([N+](=O)[O-])cc1 | - | - | - | 61 | -
CCOC(=O)c1ccc(NC(=S)N(CCCN2CCCC(C)C2)Cc2cccs2)cc1 (configuration not stated) | - | - | - | 39.6 | -
O=C(NCCc1csc(-c2cccnc2)n1)c1ccc(F)c(F)c1 | . | . | - | . | .
COc1cc(-c2noc(CCC(=O)Nc3cc(C)ccc3C)n2)cc(OC)c1OC | . | - | - | . | .
CCCCc1ccc(NC(=S)NCCc2ccc(F)cc2)cc1 | - | - | - | 30 | -
COc1ccc(NC(=O)CSC2=C(C#N)C(c3ccco3)C3=C(CCCC3=O)N2)c(OC)c1 (configuration not stated) | - | - | - | - | -
COC(=O)Cn1c(CN2CCN(c3ccc(F)cc3)CC2)nc2c1c(=O)n(C)c(=O)n2C | - | - | - | 30 | -
Cc1ccc(-c2onc(C)c2C)cc1S(=O)(=O)Nc1ccc(Cl)cn1 | . | - | - | . | .
CC1(C)CC(=O)C/C(=N\NC(=O)C2CC23CCC3)C1 (configuration not stated) | - | - | - | 47 | -
CC(C)c1ccc2oc(-c3ccc(Cl)c(NC(=O)c4cccs4)c3)nc2c1 | . | - | - | . | .
Cc1ccc(C(=O)NC(C)C(c2cccs2)N2CCCC2)s1 (configuration not stated) | - | - | 33 | - | -
COc1cc(/C=N/NC(=O)CCC(=O)Nc2ccc(Br)cc2)ccc1O | - | - | - | 32 | -
CCOc1ccc(-c2nn(-c3ccccc3)cc2C2NC(=O)NC(C)=C2C(=O)OC(C)C)cc1 (configuration not stated) | . | - | - | . | .
CCCSC1=C(C#N)C(c2ccc(OC)cc2)C2=C(CC(C)(C)CC2=O)N1 (configuration not stated) | - | - | - | 41.7 | -
COc1cccc(C(=O)N(Cc2ccco2)c2ccccn2)c1 | . | - | - | . | .
Cc1c(C(C)NC(=O)Nc2ccc(F)cc2F)cnn1C (configuration not stated) | - | - | - | 38 | -
CCn1nc(C)c(NC(=O)CCSc2nc(-c3ccco3)cc(C(F)(F)F)n2)c1C | - | - | 31.3 | - | -
O=C1c2ccccc2-c2onc3ccc(N4CCCC4)c1c23 | - | - | - | - | -
CCOC(=O)c1ccc(NC(=O)CC(C)n2nc(C)cc2C)cc1 (configuration not stated) | . | - | - | . | .
COc1ccccc1/C=C/CN1CCC(n2nccc2NC(=O)CCc2ccccc2)CC1 | - | - | - | 35 | -
O=C(NCCCCc1ccccc1)c1nn(-c2ccccc2)nc1CO | . | - | - | . | .
Cc1ccc(CN2CCC(C(=O)NCCC(C)C)CC2)o1 | - | - | - | 30.1 | -
O=C(NN1C(=O)c2cc(Br)ccc2NC1c1ccccc1Cl)c1ccncc1 (configuration not stated) | - | . | . | . | -
CCOC(=O)CCC(=O)c1c(C)oc2ccc(OC)cc12 | - | - | 30 | - | -
O=C(OC(c1ccccc1)c1nccc2ccccc12)c1cc([N+](=O)[O-])cc([N+](=O)[O-])c1 (configuration not stated) | 81 | - | - | - | ?
COC(=O)N/N=C\c1cc2c(cc1Br)OCO2 | - | - | - | - | -
CC(C)C(=O)Nc1nnc(S(=O)(=O)N2CCCCCC2)s1 | - | - | - | - | -
O=C(CSc1n[nH]c(-c2ccccc2Cl)n1)N1CCN(c2ccc(F)cc2)CC1 | . | - | - | . | .
CCOCCc1nn2c(=O)cc(COC(=O)c3ccccc3NC(=O)C3CCCCC3)nc2s1 | . | . | - | . | .
